In the library only some 19% were active in any assay of this set; here they are far more common.
MCF10A rerep: inducers of DNA re-replication in MCF 10A breast cells. MCF 10A DNA re-replication, Hoechst nuclear intensity, 48 h. Potency, µM (titrated, usually from 46.1 µM), for the others: at the highest dose activity, positive = re-replication, most hits filed as activators. 350,000 tested, 2.9% active. AID 624296; further: potency means the concentration at half of the fitted maximal effect; % of control where 0% means no effect; nearly all actives have a fitted effect of over 50% in size
SW480 rereplic: inducers of DNA re-replication in SW480 colon cancer cells. SW480 DNA re-replication, Hoechst DNA content imaging, 48 h. Potency, µM (highest dose often 46.1 µM), inactives show at the top dose re-replication activation, actives largely listed as activators. 340,000 tested, 1.8% active; further: potency means the concentration at half of the fitted maximal effect; % of control where 0% means no effect; nearly all actives have a fitted effect of over 55% in size
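Image-based DNA-content assay: after two days of treatment, nuclei were labelled with the DNA dye Hoechst and imaged, and hits were compounds raising the count of nuclei showing high fluorescence intensity.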
BCR signal inh: inhibitors of chronic active B-cell receptor signaling; ABC-DLBCL IkBa-CBG/CBR reporter, luminescence ratio, 4 h; Potency, µM (titrated, usually from 46.1 µM), without a hit: at the top dose activity change, negative = inhibition, hits mostly inhibitors; 340,000 tested, 0.05% active; AID 493014; active means well fitted inhibition curve with a large enough effect in the signal ratio, with a control signal flat, not every such curve was filed as active; inconclusive means small, poorly fitted or top-dose-only effect, or effect the other way, or a change in a side signal; the % refers to the signal ratio;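 further: potency means the concentration at half of the fitted maximal effect; plate controls were basal doxycycline-induced cells for no effect and cells given 10 µM MG132 for full effect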
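Compounds up to 46 uM were incubated four hours with TMD8 cells whose green CBG68 luciferase is fused to IkappaBalpha; red CBR luminescence normalised the signal, and concentration-effect curves were fitted to fusion, red and ratio data.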
TDP1 cell noCPT: qHTS for Inhibitors of human tyrosyl-DNA phosphodiesterase 1 (TDP1): qHTS in cells in absence of CPT; DT40 Tdp1-/- hTDP1 cells, no CPT, ATP luminescence, 48 h; Potency, µM (highest dose often 46.2 µM), without a hit: at the top dose activity change, negative = growth inhibition, hits mostly inhibitors; 420,000 tested, 15% active; further: potency means the concentration at half of the fitted maximal effect; on the % scale 0 is the no-effect control and ±100 the full control effect; nearly all actives have a fitted effect of over 55% in size
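Chicken DT40 Tdp1-/- cells stably complemented with human TDP1 were seeded at 400 cells/well with DMSO in place of 20 nM camptothecin. After compound pinning, cells grew at least 48 hr at 37 °C; viability read by CellTiter-Glo luminescence.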
DT40 TDP1 CPT: DT40-hTDP1 cell growth loss with CPT; chicken DT40 Tdp1-/-;hTDP1 cells + 20 nM CPT, ATP luminescence, 48 h; Potency, µM (highest dose often 46.2 µM), without a hit: at the highest dose activity change, negative = growth inhibition, actives largely listed as inhibitors; 420,000 tested, 12% active; further: potency means the concentration at half of the fitted maximal effect; on the % scale 0 is the no-effect control and ±100 the full control effect; nearly all actives have a fitted effect of over 55% in size
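Chicken DT40 Tdp1-/- cells stably complemented with human TDP1 were seeded at 400 cells/well in medium containing 20 nM camptothecin, exposed to pin-transferred compounds, and grown at 37 °C for at least 48 hr. Viability was read as ATP luminescence.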
IL1B secr inh: blocks inflammasome-driven IL-1 beta release; 360,000 tested, 4.7% active; activity change, % at 57.5 µM; THP-1 LPS/ATP IL-1B secretion, AlphaLISA, 16 h; stronger effect = lower value; in the data active means activity change below about -50%; inconclusive means mostly about -30% to -49%; further: on the % scale 0 is the no-effect control and ±100 the full control effect
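THP-1 cells pretreated 1 hr with compounds (up to 57.5 uM final), then stimulated with LPS (250 ng/mL final) plus ATP (1.25 mM final); secreted IL-1B measured by AlphaLISA after 16 hr, decreased signal indicating inhibition.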
The depositor's hits bear a star; [ ] = dose if it differs, or a comment. Unless noted, the call rests on the fitted dose curve; in most records, active means well fitted curve in the direction sought with a large enough effect; inconclusive means small, poorly fitted or top-dose-only effect, or another doubt; inactive means no such curve, though single readings can be large; an effect the other way counts as inactive or inconclusive.

Screening Cc1nn(C)c(C)c1CN(C)S(=O)(=O)c1ccc(F)cc1 returned MCF10A rerep 3.0%, SW480 rereplic -4.0%, BCR signal inh inconclusive, TDP1 cell noCPT 20.6µM*, DT40 TDP1 CPT inconclusive and IL1B secr inh 27.8.
`CSc1ncccc1C(=O)OCc1nc2ccsc2c(=O)[nH]1` gave MCF10A rerep -2.3%, SW480 rereplic 1.3%, BCR signal inh -26.8%, TDP1 cell noCPT -18.2%, DT40 TDP1 CPT -22.8% and IL1B secr inh 19.4.
Screening O=C(NC(=S)Nc1nc2c(s1)CCCC2)c1ccccc1 returned MCF10A rerep 2.8%, SW480 rereplic -79.9%, BCR signal inh 4.2%, TDP1 cell noCPT 29.1µM*, DT40 TDP1 CPT inconclusive and IL1B secr inh 0.0.
`Cc1c(C(=O)N(C)C)sc2c1c(=O)n(-c1ccc(Cl)c(Cl)c1)c(=O)n2Cc1ccc(F)cc1` gave BCR signal inh -19.9%, TDP1 cell noCPT inconclusive and DT40 TDP1 CPT inconclusive.
`Clc1cccc(/C(Cc2nc3ccccc3[nH]2)=N\Nc2ccccc2)c1` gave MCF10A rerep inconclusive, SW480 rereplic inconclusive, BCR signal inh inconclusive, TDP1 cell noCPT inconclusive, DT40 TDP1 CPT inconclusive and IL1B secr inh -78.2*.
For O=C(Nc1ccncc1)Nc1cccc(C(F)(F)F)c1 the results were MCF10A rerep 22.9%, SW480 rereplic 24.0%, BCR signal inh inconclusive, TDP1 cell noCPT 14.6µM*, DT40 TDP1 CPT inconclusive and IL1B secr inh -2.3.
`CCCn1nc(C(=O)Nc2nc3ccccc3[nH]2)c2ccccc2c1=O` gave MCF10A rerep inconclusive, SW480 rereplic 2.0%, BCR signal inh inconclusive, TDP1 cell noCPT 16.4µM*, DT40 TDP1 CPT inconclusive and IL1B secr inh inconclusive.
Screening CC(C)C[C@H](NC(=O)N1CCn2c1nc1ccccc12)C(=O)NCC1CCCO1 (some centres not stated) returned MCF10A rerep -1.3%, SW480 rereplic -3.1%, BCR signal inh -3.2%, TDP1 cell noCPT 29.1%, DT40 TDP1 CPT -7.0% and IL1B secr inh -9.5.
For OCC1OC(n2cnc3c(NCc4ccccc4O)ncnc32)C(O)C1O (configuration not stated) the results were MCF10A rerep inconclusive, SW480 rereplic 2.31µM*, TDP1 cell noCPT 1.46µM*, DT40 TDP1 CPT 1.3µM* and IL1B secr inh -86.0*.
Screening CCC1C(=O)NCCN1Cc1ccc2c(c1)CN(Cc1ccc(F)c(OC)c1)CCO2 (configuration not stated) returned TDP1 cell noCPT -7.5% and DT40 TDP1 CPT -6.2%[9.04 µM].
For CCN1CCN(c2ccc(S(=O)(=O)N3CCCCC3)cc2NC(=O)CC(NC(C)=O)c2ccccc2)CC1 (configuration not stated) the results were MCF10A rerep 4.6%, SW480 rereplic -1.6%, BCR signal inh 0.5%, TDP1 cell noCPT -15.0%, DT40 TDP1 CPT -0.6% and IL1B secr inh -6.3.
`COc1ccc(CCN2CCC(CNC(=O)c3cnn(-c4cccc(Cl)c4)c3C3CCN(C(=O)OC(C)(C)C)CC3)CC2)cc1` gave TDP1 cell noCPT 8.2µM* and DT40 TDP1 CPT 8.2µM*.
Screening COc1cc(OC)c(Nc2cc(C)nc3ncnn23)cc1Cl returned TDP1 cell noCPT inconclusive and DT40 TDP1 CPT -25.9%.
Screening CSc1ccc(/C=C2\C=C(C(O)c3ccc(SC)cc3)c3ccccc32)cc1 (configuration not stated) returned TDP1 cell noCPT 10µM* and DT40 TDP1 CPT 10µM*.
COc1cc(/C=N/NC(=O)c2cc[n+]([O-])cc2)ccc1O was read as MCF10A rerep -5.9%, SW480 rereplic -1.3%, BCR signal inh 2.4%, TDP1 cell noCPT -6.8%, DT40 TDP1 CPT -7.9% and IL1B secr inh -4.0.
For CCO[C@H]1OC(C(=O)Nc2ccccc2)=C[C@@H](C)[C@@H]1CCCO the results were MCF10A rerep inconclusive, SW480 rereplic 0.7%, BCR signal inh -2.0%, TDP1 cell noCPT -17.2%, DT40 TDP1 CPT -2.4% and IL1B secr inh 4.3.
For COc1ccc(-c2ccc(C(=O)NCc3ccc(N(C)C)cc3)c3occc23)c(C)c1 the results were TDP1 cell noCPT 16.4µM*, DT40 TDP1 CPT inconclusive and IL1B secr inh -14.9.
For C(=NN=Cc1c[nH]c2ccccc12)c1c[nH]c2ccccc12 the results were TDP1 cell noCPT inconclusive, DT40 TDP1 CPT 1.7% and IL1B secr inh -1.5.
`COC(=O)c1ccc(OCc2nn[nH]n2)cc1` gave MCF10A rerep 8.3%, SW480 rereplic 3.7%, BCR signal inh 1.8%, TDP1 cell noCPT 4.9%, DT40 TDP1 CPT 0.6% and IL1B secr inh -0.4.
Screening CCn1cc(C(=O)Nc2ccc(C(C)C)cc2)c2cc(OC)c(OC)cc2c1=O returned TDP1 cell noCPT 16.4µM* and DT40 TDP1 CPT inconclusive.
COc1ccc(OC)c(NC(=O)c2cc3c(n(-c4ccc(Cl)cc4)c2=O)CC(C)(C)CC3=O)c1 was read as TDP1 cell noCPT -5.8% and DT40 TDP1 CPT inconclusive.
CCOc1nc(N2CCCCC2)nc(-n2cc(-c3ccccc3)nn2)n1 was read as MCF10A rerep -1.5%, SW480 rereplic -3.9%, BCR signal inh 11.0%, TDP1 cell noCPT 18.4µM* and DT40 TDP1 CPT 16.4µM*.
Screening Fc1cccc(NC(=S)N2CCCC2)c1 returned MCF10A rerep 5.3%, SW480 rereplic -2.0%, BCR signal inh inconclusive, TDP1 cell noCPT -7.0%, DT40 TDP1 CPT 27.3% and IL1B secr inh -5.7.
`CC(C)c1ccc(C2N=C(N)Nc3nc4ccccc4n32)cc1` (configuration not stated) gave TDP1 cell noCPT -25.6% and DT40 TDP1 CPT inconclusive.
`COc1ccc(CN2CCN(C(=O)c3ccc(S(=O)(=O)N4CCCCCC4)cc3)CC2)cc1` gave MCF10A rerep inconclusive, SW480 rereplic 15.5%, BCR signal inh inconclusive, TDP1 cell noCPT 14.6µM*, DT40 TDP1 CPT inconclusive and IL1B secr inh inconclusive.
`Cc1ccc2nc(NC(=O)C3CCCN(S(=O)(=O)c4cccc5nsnc45)C3)sc2c1` (configuration not stated) gave MCF10A rerep 16.6%, SW480 rereplic 11.1%, BCR signal inh inconclusive, TDP1 cell noCPT 18.4µM*, DT40 TDP1 CPT inconclusive and IL1B secr inh -2.2.

Source: PubChem BioAssay (National Center for Advancing Translational Sciences (NCATS))
